The target of experiment [1] is Cellular tumor antigen p53 (Homo sapiens) (UniProt P04637). The experiment in a line: Primary qHTS for small molecule compounds that upregulate eGFP-tagged delta133p53alpha (in N-terminal) cells. (AID 2060322).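 For activation: cells pre-induced with doxycycline then dosed without doxycycline; series mostly up to about 56 µM; 0% = DMSO vehicle and 100% = reference activator.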 Note: nearly all actives have a fitted effect of over 75% in size. Note: potency is the fitted concentration of half-maximal effect. Conditions: NCI-H358 eGFP-delta133p53alpha fluorescence, 24 h; activation: hits give high values. In a few lines:
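NCI-H358 cells pre-induced 24 h with 10 ng/ml doxycycline for eGFP-delta133p53alpha, plated dox-free and exposed 24 h at 37C to titrated compounds. Fixed, Hoechst-stained; gated GFP peak intensity by laser scanning cytometry, normalized to DMSO (0%) and 57.5 uM 5-azacytidine (100%).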

Experiment [2] shares this target. The experiment in a line: Primary qHTS for small molecule compounds that upregulate eGFP-tagged delta133p53alpha (in C-terminal) cells. (AID 2060324). Note: potency is the fitted concentration of half-maximal effect. A digest of the protocol:
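Concentration-response screen: compounds titrated onto pre-induced NCI-H358 D133p53a-eGFP cells, incubated one day, fixed with 3.5% PFA. Per-cell GFP peak intensity was gated, then normalized against intraplate controls.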
In general terms: qHTS replaces the single test concentration by a dilution series.

Experiment [3] concerns the target Aldehyde dehydrogenase, mitochondrial (Homo sapiens) (UniProt P05091). Put plainly: qHTS for Inhibitors of the Aldehyde Dehydrogenase Family (ALDH2) Validation screens (AID 2061302; active = well fitted inhibition curve with a large enough effect; title and protocol of this record describe different tests;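 note: plate controls were DMSO vehicle for no effect and maximal DPI positive control response for full effect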).
Experiment [4] concerns the target Retinaldehyde dehydrogenase 3 (Homo sapiens) (UniProt P47895). The experiment in a line: qHTS for Inhibitors of the Aldehyde Dehydrogenase Family (ALDH1A3) Validation screen (AID 2061312). Note: % is set by controls: 0 for no effect and ±100 for the full control effect; nearly all actives have a fitted effect of over 45% in size.

Where “and” joins values, the source holds several entries; their conditions need not be identical. Equal entries are not always repeated. Results filed as inconclusive are left out. Unmarked numbers belong to inactive results. Calls of active or inactive are those of the source. Unless noted, calls come from the whole dose curve; as a rule, active = well fitted curve in the direction sought with a large enough effect; inconclusive = small, poorly fitted or top-dose-only effect, or another doubt; inactive = no such curve, though single readings can be large; an effect the other way counts as inactive or inconclusive. Where a SMILES comes first, the peptide text is derived from it. The star is where a group is joined. Cbz = O=C(OCc1ccccc1)*

Chain of Cellular tumor antigen p53 (Homo sapiens) (P04637 whole entry, looked up): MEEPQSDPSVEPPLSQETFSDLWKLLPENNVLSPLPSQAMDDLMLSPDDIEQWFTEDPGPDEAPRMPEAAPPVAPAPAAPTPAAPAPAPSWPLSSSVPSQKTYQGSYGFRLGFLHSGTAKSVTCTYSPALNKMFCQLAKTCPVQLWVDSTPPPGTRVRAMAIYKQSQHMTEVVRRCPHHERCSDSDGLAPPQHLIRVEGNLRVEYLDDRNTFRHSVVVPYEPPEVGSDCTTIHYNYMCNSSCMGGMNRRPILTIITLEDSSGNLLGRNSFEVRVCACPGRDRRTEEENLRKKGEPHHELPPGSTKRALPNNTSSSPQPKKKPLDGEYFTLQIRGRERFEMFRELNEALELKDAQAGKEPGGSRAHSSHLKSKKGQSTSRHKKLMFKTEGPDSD

Take `O=C(O)c1cc(=O)cc(C(=O)O)[nH]1`: the activation in experiment [1] is -16.3%. Moreover, the Potency entry in experiment [2], in experiment [3] and in experiment [4] was “inactive” in each case.
Regarding `NCCCNCCSP(=O)(O)O`, in experiment [1], the activation was 5.02% and 16.3%. Also, the Potency result in experiment [2], in experiment [3] and in experiment [4] was “inactive” throughout.
`Clc1cccc(Cl)c1NC1=NCCN1`: in experiment [1], the activation was -3.23% and -7.34% and -13.7%. The Potency result in experiment [2], in experiment [3] and in experiment [4] was “inactive” throughout.
On to `NCC1OC(O[C@H]2[C@H](O)[C@@H](OC3C(O)C(N)CC(N)C3OC3OC(CO)C(O)C(O)C3N)O[C@@H]2CO)C(N)C(O)C1O` (some centres not stated), for which the activation in experiment [1] was 6.76%. Besides, the Potency entry in experiment [2], in experiment [3] and in experiment [4] was “inactive” each time.
`CCCCCCCCCCCCCCSCC(=O)O`: the activation in experiment [1] is -11%. In addition, the Potency entry in experiment [2], in experiment [3] and in experiment [4] was “inactive” throughout.
Regarding `CC(C)[C@H](NC(=O)OCc1ccccc1)C(=O)N[C@H](C=O)Cc1ccccc1` (Cbz-Val-Phe-aldehyde), in experiment [1], the activation was -5.34%. Besides, the Potency result in experiment [2], in experiment [3] and in experiment [4] was “inactive” each time.
On to `CCCNC(C)C(=O)Nc1ccccc1C` (configuration not stated), for which the activation in experiment [1] is -9.21% and 30.8%. Further, the Potency entry in experiment [2], in experiment [3] and in experiment [4] was “inactive” throughout.
With `CC(C)[C@@H]1CC[C@@H](C)C[C@@H]1P(=O)(c1ccccc1)c1ccccc1`, the activation in experiment [1] is -3.04%. The Potency result in experiment [2], in experiment [3] and in experiment [4] was “inactive” each time.
Regarding `N[C@@H](CC(=O)O)C(=O)O`, the activation in experiment [1] was -3.52%. Also, the Potency entry in experiment [2], in experiment [3] and in experiment [4] was “inactive” in each case.
For `Nc1cc(Cl)c(NC2=NCCN2)c(Cl)c1`, the activation in experiment [1] was -1.06%. Further, the Potency result in experiment [2], in experiment [3] and in experiment [4] was “inactive” in each case.
Consider `COc1cc(CC(=O)O)ccc1O`, for which the activation in experiment [1] is -3.12%. In addition, the Potency entry in experiment [2], in experiment [3] and in experiment [4] was “inactive” each time.
For `C[N+](C)(C)CCOC(N)=O`, the activation in experiment [1] was -23.4% and -15.4%. The Potency entry in experiment [2], in experiment [3] and in experiment [4] was “inactive” throughout.
For `CCn1c(=O)[nH]c2cc(Cl)c(Cl)cc21`, the activation in experiment [1] was -55.4%. In addition, the Potency result in experiment [2], in experiment [3] and in experiment [4] was “inactive” in each case.
Turning to `CC(C)(C)c1ccc(/C=C/C(=O)Nc2ccc3c(c2)OCCO3)cc1`, the activation in experiment [1] was -15.3%. For the same molecule, the Potency entry in experiment [2], in experiment [3] and in experiment [4] was “inactive” in each case.
Take `CN1CCc2cc(Cl)c(O)cc2[C@@H](c2ccccc2)C1`: in experiment [1], the activation was -19.2%. Besides, the Potency result in experiment [2], in experiment [3] and in experiment [4] was “inactive” each time.
For the molecule `CNCC[C@H](Oc1ccc(C(F)(F)F)cc1)c1ccccc1`, in experiment [1], the activation was -46.5%. The Potency result in experiment [2], in experiment [3] and in experiment [4] was “inactive” each time.
Turning to `Nc1nc(Cl)nc2c1ncn2[C@@H]1O[C@H](CO)[C@@H](O)[C@H]1O`, the activation in experiment [1] is -6.39%. The Potency entry in experiment [2], in experiment [3] and in experiment [4] was “inactive” throughout.
For `COc1cc(N)c(Cl)cc1C(=O)OCCN1CCCCC1`, the activation in experiment [1] is -2.92%. In addition, the Potency entry in experiment [2], in experiment [3] and in experiment [4] was “inactive” throughout.
Consider `NC(N)=NC(N)=Nc1cccc(Cl)c1`, for which the activation in experiment [1] was -3.06%. Also, the Potency entry in experiment [2], in experiment [3] and in experiment [4] was “inactive” in each case.
`N[C@@H](Cc1ccc(F)cc1)C(=O)O`: the activation in experiment [1] is -38.4%. In addition, the Potency result in experiment [2], in experiment [3] and in experiment [4] was “inactive” throughout.
For `CC[C@@H](C)[C@H]1O[C@]2(CC[C@H]1C)C[C@@H]1C[C@@H](CC=C(C)[C@@H](O[C@H]3C[C@H](OC)[C@@H](O[C@H]4C[C@H](OC)[C@@H](O)[C@H](C)O4)[C@H](C)O3)[C@@H](C)C=CC=C3CO[C@@H]4[C@H](O)C(C)=C[C@@H](C(=O)O1)[C@]34O)O2`, the activation in experiment [1] is -12.1%. Besides, the Potency entry in experiment [2], in experiment [3] and in experiment [4] was “inactive” in each case.
For the molecule `CN(C)C(N)=NCCC[C@H](N)C(=O)O`, in experiment [1], the activation is -10.9%. Besides, the Potency result in experiment [2], in experiment [3] and in experiment [4] was “inactive” throughout.
`N[C@@H](COP(=O)(O)O)C(=O)O`: in experiment [1], the activation was -2.51% and -5.8%. Moreover, the Potency result in experiment [2], in experiment [3] and in experiment [4] was “inactive” in each case.
As to `Cn1cc(C2=C(c3ccc(Cl)cc3Cl)C(=O)NC2=O)c2ccccc21`, the Potency is 10.7 µM (active) in experiment [1] and 2.39 µM (active) in experiment [2]. Further, the Potency entry in experiment [3] and in experiment [4] was “inactive” in each case.
In the case of `CCCCC1C(=O)N(c2ccccc2)N(c2ccccc2)C1=O`, in experiment [1], the activation is 10% and 16.7%. For the same molecule, the Potency result in experiment [2], in experiment [3] and in experiment [4] was “inactive” in each case.
Take `CC(=O)O[C@H]1C[C@@H]2CC[C@@H]3[C@H](CC[C@@]4(C)[C@H]3C[C@H]([N+]3(C)CCCCC3)[C@@H]4OC(C)=O)[C@@]2(C)C[C@@H]1[N+]1(C)CCCCC1`: in experiment [1], the activation is -16.6%. For the same molecule, the Potency result in experiment [2], in experiment [3] and in experiment [4] was “inactive” each time.
Turning to `O=C(NCCN1CCOCC1)c1ccc(Cl)cc1`, the activation in experiment [1] is -2.82% and -8.35%. For the same molecule, the Potency result in experiment [2], in experiment [3] and in experiment [4] was “inactive” each time.
On to `C[C@](N)(Cc1ccc(O)cc1)C(=O)O`, for which, in experiment [1], the activation is -4.18% and 8.39%. Also, the Potency result in experiment [2], in experiment [3] and in experiment [4] was “inactive” each time.

The values above are taken from PubChem BioAssay (NCATS).
